# Measurements reported in PubChem BioAssay AID2284353 (EPA ToxCast).
# Records with an inconclusive call do not appear. Calls of active or inactive are those of the source. How the source made its calls: active means hit-call score of the fitted dose curve at least 0.9, where 1 is the maximum; inconclusive means response in the unintended direction; inactive means score below 0.9.
# Test system: Japanese medaka Peroxisome Proliferator-activated Receptor gamma (PPARg), gene 100304459
# Assay: ATG_jmPPARg_EcoTox2: Attagene TRANS-FACTORIAL EcoTox-2 HepG2 Assay for Japanese medaka Peroxisome Proliferator-activated Receptor gamma (PPARg)
# Experimental: ATG_EcoTox2 is a cell-based, multiplexed assay created by modifying the existing Attagene TRANS-FACTORIAL system to include a panel of nuclear receptors from some or all the following species: human (Homo sapiens), african clawed frog (Xenopus laevis), rainbow trout (Oncorhynchus mykiss), japanese medaka (Oryzias latipes), and zebrafish (Danio rerio). The ECOTOX2-FACTORIAL format uses HepG2, a human liver cell line, with measurements taken at 24 hours after chemical dosing in a 24-well plate. ATG_jmPPARg_EcoTox2 is one of 29 assay components calculated in the ATG_EcoTox2 assay. It is designed to make measurements of mRNA induction, a form of inducible reporter, as detected with fluorescence intensity signals by Reverse transcription polymerase chain reaction (RT-PCR) and Capillary electrophoresis technology.The assay endpoint ATG_jmPPARg_EcoTox2 was analyzed in the positive analysis fitting direction relative to DMSO as the negative control and baseline of activity. Using a type of inducible reporter, measures of mRNA for gain-of-signal activity can be used to understand the reporter gene at the transcription factor-level as they relate to the gene PPARg. Furthermore, this assay endpoint can be referred to as a primary readout, because this assay has produced multiple assay endpoints where this one serves a reporter gene function. To generalize the intended target to other relatable targets, this assay endpoint is annotated to the nuclear receptor intended target family, where the subfamily is non-steroidal.
# Human liver HepG2 cells are transiently transfected with multiple reporter transcription units (MRTUs) in 6-well plates using FuGene 6 reagent (Roche; 3 ml FuGene/1 mg DNA). The MRTU constructs are regulated by a cis-regulating element (promoter). Each RTU expresses a GAL4-UAS that regulates the transcription of a nearby target reporter gene sequence. A major difference between the CIS and TRANS system is that in CIS activities of endogenous TFs are measured, whereas the TRANS assay evaluates changes in activities of exogenous, chimeric NR-Gal4 proteins. […] At the end of 24 hour incubation, total RNA was isolated using TriZol reagent (Invitrogen). The isolated RNA is then reverse-transcribed using oligo(dT) primer and Mo-MLV reverse transcriptase (Invitrogen) with DNAse I (Ambion) treatment for 30 min. The one-tenth of the produced cDNA was amplified by PCR using Taq DNA polymerase (Invitrogen) and two reporter sequence-specific primers. The PCR products were fluorescently labeled by primer extension with 6-arboxyfluorescein (6-FAM) 5'-labeled reporter sequence-specific primer (2 min at 95 C, 20 s at 68 C and 10 min at 72 C) and these products were digested with 5U of HpaI (New England Biolabs) for 2h at 37 C. The fragments were purified using Qiaquick PCR columns (Qiagen), analyzed on an ABI 3130xL genetic analyzer (Applied Biosystems) with peak positions identified by using a set of X-rhodamine (ROX)-labeled MapMarker1000 molecular weight standards (BioVentures). The raw capillary electrophoresis data was processed using Attagraph software (Attagene).
row,SMILES,AC50
1,O=C(O)C(F)(F)C(F)(F)C(F)(F)C(F)(F)C(F)(F)C(F)(F)C(F)(F)F,75 µM (active)
2,O=S(=O)(O)C(F)(F)C(F)(F)C(F)(F)C(F)(F)C(F)(F)C(F)(F)F,76.1 µM (active)
3,[Cl][Sn]([c]1ccccc1)([c]1ccccc1)[c]1ccccc1,0.382 µM (active)
4,O=P(Oc1ccccc1)(Oc1ccccc1)Oc1ccccc1,30.6 µM (active)
5,CCCCOCN(C(=O)CCl)c1c(CC)cccc1CC,4.6 µM (active)
